Assay results as given in paper PMC4552634, “A New Set of Chemical Starting Points with Plasmodium falciparum Transmission-Blocking Potential for Antimalarial Drug Discovery” (PLoS ONE, 2015).
The whole screen tested about 13,000 compounds, of which about 3,200 (25%) showed an effect of 50% or more. The list shows a part of the results.

Test system: P. falciparum stage V gametocytes
Design: BacTiter-Glo ATP luminescence viability of purified stage V gametocytes in 384-well plates, per cent inhibition versus DMSO
Settings: 48 h, 5 µM; inhibitor

SMILES	% Inhibition
CC(C)CCN1CCCN(Cc2ccc(C(=O)Nc3ccc(F)c(F)c3)cc2)CC1 [TCMDC-136391]	89.43%
OC(CNc1ccnc(Nc2ccccc2)n1)c1cccc(C(F)(F)F)c1 (stereo not shown) [TCMDC-136588]	30.58%
NC1=NC(c2ccccc2)(c2ccccn2)C(=O)N1CCCc1ccccc1 (stereo not drawn) [TCMDC-136603]	9.29%
COc1ccc(OC)c(CC2c3ccc(Br)c(O)c3CCN2C)c1 (stereo not drawn) [TCMDC-137439]	12.74%
O=C(/C=C/c1ccc(Cl)c(Cl)c1)NCCCCCN1CCCC(c2c[nH]c3ccccc23)C1 (stereo not shown) [TCMDC-139481]	8.151%
CCCNCc1ccc(-c2ccc(CN(CCOC)C(=O)Cc3cccnc3)cc2)nc1 [TCMDC-141528]	108.8%
COc1ccc(CNC2Cc3ccccc3C2)cc1-c1ccc(S(=O)(=O)NCCN2CCCC2)cc1 [TCMDC-132248]	107.9%
COc1ccc(CCNc2ccnc3cc(Cl)ccc23)cc1OC [TCMDC-138550]	-32.91%
CCC[C@@H]([C@@H](CC1CCCCC1)C(=O)N[C@H](C(=O)Nc1ccccn1)[C@H](C)CC)N(O)C=O [TCMDC-138122]	-1.104%
Cc1cc(N[C@@H](CC(C)C)C(=O)NC2CCCC2)nc(NCC2CCCCC2)n1 [TCMDC-134936]	-32.07%
CC(=O)Nc1ccc(OCCCCCOc2ccc(NC(C)=O)cc2Cl)c(Cl)c1 [TCMDC-137222]	-37.52%
COc1cccc(C(=O)Nc2ccc(Nc3nc(C)cc(N(C)C)n3)cc2)c1 [TCMDC-124720]	-4.624%
CC(C)Oc1cc2c(cc1NS(=O)(=O)c1ccc(-c3ccc(Cl)cc3)cc1)CCN(C)CC2 [TCMDC-141459]	21.1%
O=C(Nc1ccc(C(F)(F)F)cc1)c1ccc(S(=O)(=O)NC2CCN(CC3CCCCC3)CC2)cc1 [TCMDC-133676]	-72.67%
Oc1ccc(CCNc2nc(NCc3ccccc3Oc3ccc(C(F)(F)F)cc3)nc(N3CCNCC3)n2)cc1 [TCMDC-134133]	-9.208%
C=CCC(CC=C)N1C(=O)C(c2ccccc2)(c2ccccc2)N=C1N [TCMDC-136807]	5.028%
CCCCc1nc2nc(N)nc(N)c2cc1CCC [TCMDC-137499]	32.62%
N#Cc1ccc(OCCN(Cc2ccccc2C(F)(F)F)c2ccc(C#N)c(C(F)(F)F)c2)cc1 [TCMDC-132799]	28.83%
CCc1ccc(-c2nc3cc(NC(=O)c4cc([N+](=O)[O-])cc([N+](=O)[O-])c4)ccc3o2)cc1 [TCMDC-124220]	-7.299%
O=C(Nc1ccc(OC2CCN(Cc3ccc(F)cc3)C2)c(Cl)c1)c1cccs1 (stereo not drawn) [TCMDC-133757]	50.68%
Cc1cccc2nc(-c3ccc(-c4cccc(CNCc5cccc(N)c5)c4)s3)[nH]c12.O=C(O)C(F)(F)F [TCMDC-132936]	-17.71%
CC(Cc1ccc(OCCCCOc2ccccc2)cc1)NCCCN1CCOCC1 (stereo not shown) [TCMDC-140018]	107.6%
COc1ccc(-c2cccc(NC(=O)c3cccc(Cl)c3)c2)cc1CNC(C)C [TCMDC-133340]	-37.98%
CS(=O)(=O)c1ccc(Nc2ncc(-c3ccc(S(C)(=O)=O)cc3)c(OCC(F)(F)F)n2)cc1 [TCMDC-138524]	24.49%

SMILES	% Inhibition
C=CC[C@H](C[C@H](O)[C@H](Cc1ccccc1)NC(=O)c1ccc(-n2cccn2)cc1)C(=O)NC1CCCCC1 [TCMDC-141420]	10.16%
Cc1cc2cc(CNCCc3ccccc3Br)ccc2nc1N [TCMDC-138097]	84.79%
NC1CCCN(Cc2cccc(-c3ccc(-c4nc5ccccc5[nH]4)s3)c2)C1.O=C(O)C(F)(F)F (stereo not shown) [TCMDC-133870]	15.45%
COc1cc2nc(NCCCO)nc(Nc3ccc(Oc4ccccc4)cc3)c2cc1OC [TCMDC-138255]	110.2%
CC(C)[C@@H](C(=O)NCc1cccc(C(F)(F)F)c1)N1C(=O)CCC1C(=O)Nc1ccc([N+](=O)[O-])cc1 (stereo partly shown) [TCMDC-141408]	-12.94%
O=C(Nc1ccc(Cl)cc1)c1ccc(CN2CCCN(Cc3cccc(O)c3)CC2)cc1 [TCMDC-136406]	-22.52%
COC(=O)c1cccc(CNCc2ccc(-c3ccc(-c4nc5ccccc5[nH]4)s3)cc2)c1.O=C(O)C(F)(F)F [TCMDC-132945]	-1.704%
CCOc1ccc2nc(C)cc(NN=Cc3cccc(F)c3)c2c1 [TCMDC-142093]	73.55%
Cc1cccc2nc(-c3cccc(-c4cccc(C(=O)NCc5nccn5C)c4)c3)[nH]c12 [TCMDC-132355]	-47.29%
CC(C)(C)Oc1ccc(C[C@@H]2NC3(C(=O)N(Cc4ccc(Cl)c(Cl)c4)c4ccccc43)C3C(=O)N(c4ccc(Br)cc4)C(=O)C32)cc1 (stereo partly drawn) [TCMDC-139775]	-22.32%
c1cc(CNC2CCCC2)cc(-c2ccc(CNc3ccc4ncccc4c3)cc2)c1 [TCMDC-140726]	91.8%
CCOC(=O)c1c(C)n(-c2ccccc2)c2ccc(OC(=O)COc3ccc(Cl)cc3Cl)cc12 [TCMDC-124380]	-46.8%
COc1ccc2c(NN=Cc3cccc(Cl)c3)cc(C)nc2c1 [TCMDC-142080]	55.62%
NC(=NCc1ccccc1Cl)NCCc1c[nH]c2ccccc12 [TCMDC-138012]	-46.58%
Fc1ccc2[nH]c(-c3cccc(-c4cccc(CNCCN5CCNCC5)c4)c3)nc2c1 [TCMDC-132860]	97.72%
COCCNc1nc(N2CCC(CNC(=O)c3ccc(-c4ccc(C(=O)N(C)C)cc4C)cc3)CC2)nc2cc(OC)c(OC)cc12 [TCMDC-138729]	5.197%
Cc1cc(NC(=O)Nc2ccc(C(C)(C)C)cc2)c2ccccc2n1 [TCMDC-139981]	63.23%
CNc1ccc(CNCc2ccc(-c3ccc(-c4nc5cccc(C)c5[nH]4)cc3)cc2)cc1.O=C(O)C(F)(F)F [TCMDC-132984]	83.67%
CCOc1ccnc(=O)[nH]1 [TCMDC-124258]	20.67%
O=C(/C=C/c1ccc(Cl)c(Cl)c1)NC1CCC(CN2CCC(Cc3c[nH]c4ccccc34)CC2)CC1 (stereo not drawn) [TCMDC-140141]	5.841%
Oc1ccc2c(CNCCc3ccccc3)c(O)ccc2c1CNCCc1ccccc1 [TCMDC-137582]	-11.34%
O=C(Nc1ccc2c(c1)CCN(C1CCC1)CC2)c1cn(-c2ccccc2)nc1-c1ccccc1 [TCMDC-136083]	54.47%
O=C(Nc1cccc(-c2cccc(-c3nc4ccccc4[nH]3)c2)c1)c1csnn1 [TCMDC-136898]	1.573%
CC(C)c1ccc(NC(=O)NC2CCN(CCCCCN(C)C(=O)/C=C/c3ccc(Cl)c(Cl)c3)C2)cc1 (stereo not shown) [TCMDC-139530]	-5.21%

SMILES	% Inhibition
Cc1ccc(Cn2nc(Cl)c(N3CCNCC3)cc2=O)cc1NC(=O)Nc1ccc(-c2ccccc2)cc1 [TCMDC-141698]	114.4%
COc1ccc(NS(=O)(=O)c2ccc(C(=O)Nc3ccc(C(F)(F)F)cc3)cc2)cc1N1CCN(CC2CC2)CC1 [TCMDC-141778]	-16.52%
CCCC(C)NC(=O)C(N)Cc1cccc(I)c1 (stereo not shown) [TCMDC-141272]	-22.86%
CC1(C)N=C(N)N=C(N)N1OCc1cccc2c1ccc1ccccc12 [TCMDC-131327]	39.55%
CN1CCN(CCCN(Cc2csc(-c3ccc(CNCc4ccccc4)cc3)n2)S(=O)(=O)c2ccccc2Cl)CC1 [TCMDC-141603]	99.67%
O=C(Nc1cc(C(F)(F)F)cc(C(F)(F)F)c1)Nc1cc(C(F)(F)F)cc(C(F)(F)F)c1 [TCMDC-123956]	-66.5%
CC(CON1C(N)=NC(N)=NC1(C)C)c1ccc(Cl)cc1Cl (stereo not drawn) [TCMDC-131687]	1.916%
CCCOc1c(CCNCCCCNCCc2ccc3ccccc3c2OCCC)ccc2ccccc12 [TCMDC-137950]	113.4%
Cc1cc(N[C@@H](Cc2ccccc2)C(=O)NC2CCCC2)nc(NCCc2cccs2)n1 [TCMDC-134811]	53.29%
COC(=O)c1ccc(CC(C)NCC(O)c2ccc3ccc4ccccc4c3c2)cc1 (stereo not drawn) [TCMDC-131429]	28.11%
COc1ccc(Nc2nccc(N3CCC(NC(=O)c4cc5ccccc5s4)C3)n2)cc1 (stereo not shown) [TCMDC-133614]	-3.392%
Nc1ccc2nc(C=Cc3ccc(Cl)cc3)[nH]c2c1 [TCMDC-123608]	-19.77%
C[C@H](NC(=O)[C@H](CCCCNC(=O)OC(C)(C)C)NC(=O)OC(C)(C)c1ccc(-c2ccccc2)cc1)C(=O)OCc1ccccc1 [TCMDC-131396]	15.4%
O=C(Nc1ccc2c(c1)CCN(C1CCC1)CC2)c1ccc(-c2cn3ccccc3n2)cc1 [TCMDC-135460]	75.27%
Cc1ccc(-c2csc(C)n2)c(C)c1 [TCMDC-125751]	2.132%
C[C@H](CNc1ccnc(Nc2ccc3[nH]c(=O)[nH]c3c2)n1)c1ccccc1 [TCMDC-136804]	-43.48%
O=C(Nc1cc(C(F)(F)F)cc(C(F)(F)F)c1)c1cccc([N+](=O)[O-])c1 [TCMDC-123503]	-13.95%
CC(C)CN1C(=O)c2ccccc2C(C(=O)Nc2cccc(C#N)c2)C1c1cccs1 (stereo not shown) [TCMDC-124758]	44.13%
O=C(NC1CCCCC1)N(Cc1ccc(-c2ccc(CNCc3ccc4c(c3)OCO4)cc2)cc1)C1CCN(Cc2ccccc2)CC1 [TCMDC-140641]	57.56%
CCOc1ccccc1CNc1nccc(NCc2ccc(Cl)cc2Cl)n1 [TCMDC-135115]	39.1%
CCCN1CCN(c2ccccc2NS(=O)(=O)c2ccc(C(=O)Nc3ccc(Cl)cc3)cc2)CC1 [TCMDC-136350]	1.888%
O=C(NC1CCN(CC2(c3ccc(Cl)cc3)CCC2)CC1)c1ccn[nH]1 [TCMDC-124830]	58.08%
